# Data as given in PubChem BioAssay AID1946 (Johns Hopkins Ion Channel Center, 2009).
# Out of some 2,400 compounds screened, about 180 (7.5%) were called active. The sample holds actives, similar compounds and a random draw of the others, so the mix is not that of the screen.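 How the source made its calls: active means readout below zero, meaning a drop past 3 SD under the dofetilide-free negative control mean; inactive means the rest.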
# Molecular target: Potassium voltage-gated channel subfamily KQT member 2 (Rattus norvegicus) (UniProt O88943)
# Sequence (O88943 whole entry, looked up): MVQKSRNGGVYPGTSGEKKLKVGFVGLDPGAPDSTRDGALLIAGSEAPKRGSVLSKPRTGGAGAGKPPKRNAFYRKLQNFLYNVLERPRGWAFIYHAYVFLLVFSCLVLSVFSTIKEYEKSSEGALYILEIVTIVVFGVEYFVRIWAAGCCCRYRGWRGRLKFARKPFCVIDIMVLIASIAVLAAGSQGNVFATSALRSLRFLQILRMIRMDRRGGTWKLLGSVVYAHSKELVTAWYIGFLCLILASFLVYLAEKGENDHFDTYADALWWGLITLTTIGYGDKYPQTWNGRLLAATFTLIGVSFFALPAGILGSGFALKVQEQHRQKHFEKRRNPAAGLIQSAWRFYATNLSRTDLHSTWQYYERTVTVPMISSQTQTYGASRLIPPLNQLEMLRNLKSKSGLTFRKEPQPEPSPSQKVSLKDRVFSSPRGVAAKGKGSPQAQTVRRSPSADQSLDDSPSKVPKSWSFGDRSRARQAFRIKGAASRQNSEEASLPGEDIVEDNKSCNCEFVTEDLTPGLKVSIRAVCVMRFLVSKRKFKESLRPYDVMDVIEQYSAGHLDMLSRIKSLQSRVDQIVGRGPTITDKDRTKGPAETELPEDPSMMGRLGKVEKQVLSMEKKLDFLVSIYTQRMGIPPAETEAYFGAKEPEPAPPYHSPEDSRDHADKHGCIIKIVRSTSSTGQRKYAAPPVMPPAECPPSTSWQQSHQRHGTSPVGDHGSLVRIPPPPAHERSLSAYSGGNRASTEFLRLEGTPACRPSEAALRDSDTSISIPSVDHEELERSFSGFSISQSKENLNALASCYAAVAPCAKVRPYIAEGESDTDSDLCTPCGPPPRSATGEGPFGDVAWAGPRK
# Experiment: KCNQ2 blockade in CHO cells – cell-based, FluxOR thallium flux, counter-screen for hERG block protector project, confirmation (AID 1946)
# Details: FluxOR thallium flux fluorescence, at 10 µM, hits give low values, zero marks the 3-SD hit cutoff
row,Structure (SMILES),activity change vs negative control
1,O=C(COc1ccc(Cl)cc1Cl)NC(=S)Nc1ccccc1C(=O)O,10.9% (inactive)
2,O=C(NC(=S)N1CCN(Cc2ccc3c(c2)OCO3)CC1)c1cccc(Br)c1,61% (inactive)
3,COC(=O)c1ccc(NC(=S)NC(=O)c2cc(-c3ccccc3)nc3ccccc23)cc1,28.9% (inactive)
4,C/C(=N\Nc1nc2ccccc2nc1C)c1ccccc1O,35.1% (inactive)
5,Cc1ccc(C(C)C)c(OCc2n[nH]c(=S)o2)c1,32.2% (inactive)
6,CN(Cc1ccccc1)C(=O)CCc1ccccc1,5.4% (inactive)
7,CSc1nc2c(c(=O)[nH]1)C(c1ccccc1Cl)CC(=O)N2 (centres undefined),1.5% (inactive)
8,O=c1[nH]c2ccccc2nc1C(F)(F)C(F)F,15.2% (inactive)
9,Cn1c(O)c(N=NC(=S)Nc2ccccc2F)c2cc(S(=O)(=O)N3CCOCC3)ccc21,4% (inactive)
10,O=C(c1ccc(C(F)(F)F)cc1)C1CCCN(C(=O)CCc2ccncc2)C1 (centres undefined),4.7% (inactive)
11,COC(=O)C1=NN(C(=O)c2cccc(Br)c2)C(O)(c2ccc(Cl)cc2)C1 (centres undefined),158% (inactive)
12,COc1ccc(CS(=O)(=O)CC2(O)CCN(C(=O)c3cccc(C(F)(F)F)c3)CC2)cc1,-2.4% (active)
13,O=C(N/N=C/c1ccccn1)c1cc(-c2ccc(Br)cc2)nc2ccccc12,-4.7% (active)
14,COc1cc(OC)cc(C(=O)NNC(=O)C(=O)Nc2cc(OC)c(Cl)cc2OC)c1,71% (inactive)
15,Cc1ccc(C(=O)Nc2nc3ccccc3c(=O)s2)cc1,22.4% (inactive)
16,O=C(CCCOc1ccc(Cl)cc1Cl)Nc1ccccc1C(=O)O,-11.5% (active)
17,Cc1ccc(C(=O)NC(=S)N(C)Cc2ccccc2)cc1,28.6% (inactive)
18,COc1ccc(C(=O)CC(=O)C(=O)Nc2ccccc2)cc1,32.5% (inactive)
19,COc1ccc(/C=C2\SC(c3ccc(C)cc3)=NC2=O)cc1OC,-3.2% (active)
20,Cc1cccc(NC(=S)NC(=O)c2ccc(Br)o2)c1C,27.3% (inactive)
21,O=S(=O)(NC(=S)NC1CCCCC1)c1ccc(Br)cc1,36.7% (inactive)
22,O=C(Nc1nc(=O)c2ccccc2s1)c1ccc(Cl)cc1,23.9% (inactive)
23,CCOc1ccc(CCNC(=O)Nc2ccccc2C)cc1OCC,13.5% (inactive)
24,S=c1[nH]cnc2scc(-c3ccc(Br)cc3)c12,28.5% (inactive)
25,CCCN1C(=O)/C(=C/c2ccc3c(c2)OCO3)NC1=S,19.4% (inactive)

row,Structure (SMILES),activity change vs negative control
1,Cc1ccc(-n2nc3ccc(N)cc3n2)c(C)c1,-14.5% (active)
2,Oc1c(Br)cc(Br)cc1C=Nc1cccc2ncccc12,52.3% (inactive)
3,O=c1c(O)c(-c2ccc3c(c2)OCO3)oc2ccccc12,35% (inactive)
4,Cn1c(NNC(=O)C(c2ccccc2)c2ccccc2)cc(=O)n(C)c1=O,12.8% (inactive)
5,Cc1cccnc1NC(=O)c1csnn1,14.2% (inactive)
6,COc1ccccc1NC(=O)C(=O)NNC(=O)c1ccco1,47.8% (inactive)
7,Cn1cnnc1SCC(=O)NCc1ccccc1,-1.1% (active)
8,CCN(CC)CCCNC(=O)c1cn(-c2cccc(OC)c2)c(=O)c2ccccc12,-4% (active)
9,Cc1ccc(-c2nc3ccccc3c(=O)n2O)cc1,29.3% (inactive)
10,C/C(=N\NC(N)=S)c1cccnc1,-3.2% (active)
11,COc1cccc(CN(C)CC2CCCN(CCc3ccc(Cl)cc3)C2)c1OC (centres undefined),-3.8% (active)
12,O=C(Nc1nc(=S)ss1)c1ccc(Cl)cc1Cl,122% (inactive)
13,NC(=O)c1cccnc1Nc1cccc([N+](=O)[O-])c1,0.5% (inactive)
14,COc1ccccc1C(=O)NNC(=O)C(=O)Nc1cccc(Cl)c1C,160% (inactive)
15,O=c1cc(-c2ccccc2)cc(-c2ccccc2)n1O,72.2% (inactive)
16,S=c1[nH]nc(-c2cccs2)n1/N=C/c1c(Cl)cccc1Cl,42.5% (inactive)
17,Cn1c(=O)c(Sc2ccccc2)c(O)c2ccccc21,23.4% (inactive)
18,N#Cc1c(-c2ccc(Cl)cc2)cc(-c2cccs2)nc1SCC(=O)O,-10.2% (active)
19,Cc1cc([N+](=O)[O-])c(C)cc1-c1ccc(/C=N/NC(=O)Cn2nnnc2N)o1,19.5% (inactive)
20,COc1ccc(COC(=O)C2CCN(S(=O)(=O)c3cccs3)CC2)cc1,9.3% (inactive)
21,CC(/C=C1\SC(=S)N(NS(=O)(=O)c2ccc(C)cc2)C1=O)=C\c1ccccc1,32.4% (inactive)
22,O=c1c2ccccc2[nH]c(=S)n1CCC1=CCCCC1,49.3% (inactive)
23,CCOc1ccc(C(=O)NC(=S)N(Cc2ccccc2)Cc2ccccc2)cc1,15.8% (inactive)
24,COc1cccc2sc(Nc3nc(-c4ccccn4)cs3)nc12,34.8% (inactive)
25,Cc1nn(CC(=O)Nc2ccc(C(=O)N3CCCC3)cc2)c(=O)c2ccccc12,32.9% (inactive)

row,Structure (SMILES),activity change vs negative control
1,CC(C)NC(=O)Nc1n[nH]c(Nc2ccc(Cl)cc2)n1,34.6% (inactive)
2,Cc1ccc2cc(CN(CCCN(C)C)C(=S)NCc3ccccc3)c(=O)[nH]c2c1C,-0.3% (active)
3,Oc1c(Br)cc(Br)cc1CNc1cccc2cccnc12,-1.8% (active)
4,Cc1nn(-c2ccccc2)c(Cl)c1/C=C1\SC(=S)NC1=O,81.9% (inactive)
5,COc1ccc(OC(=O)Cc2cccc3ccccc23)cc1,15.2% (inactive)
6,CC(C)c1nc2sc3c(=S)nc[nH]c3c2c2c1CCC2,45.5% (inactive)
7,N#Cc1ccc(-c2nc3ccc(Br)cc3c(=O)n2O)cc1,40.3% (inactive)
8,COc1ccc(C(=O)O)cc1S(=O)(=O)Nc1cccc(C(F)(F)F)c1,8% (inactive)
9,Cc1cccc(/C=N/NC(=O)c2cc(Br)ccc2O)n1,23.8% (inactive)
10,Cc1ccc(S(=O)(=O)N2CCOCC2)cc1NC(=O)COC(=O)c1cccnc1Cl,-1.4% (active)
11,Cn1ncc2c(NNC(=O)c3ccc(O)cc3)ncnc21,-3.1% (active)
12,C#CCN1C(=O)S/C(=C\c2ccc(-c3ccc(C(=O)O)cc3C)o2)C1=O,7.6% (inactive)
13,O=C(Nc1cccc2[nH]ncc12)c1ccc(F)cc1,-2.9% (active)
14,C=CCNC(=S)Nc1nc2c(cc1C(=O)OCC)CCCC2,15.6% (inactive)
15,Cc1cccc(N2C(=O)C(O)=C(C(=O)c3cccs3)C2c2cccc(Oc3ccccc3)c2)n1 (centres undefined),11.3% (inactive)
16,S=c1[nH]c2ccc(Cl)cc2s1,115% (inactive)
17,Cc1nc(NCc2cccnc2)c2c3c(sc2n1)CC(C)CC3 (centres undefined),49.7% (inactive)
18,COc1ccc(C(=O)Nc2ccccc2C(=O)O)cc1Cl,19.2% (inactive)
19,O=C(Nc1nc(-c2ccccc2)c(-c2ccccc2)o1)c1ccc(F)cc1,40.3% (inactive)
20,Cc1ccc(OC(=O)c2sc3ncn(C)c(=O)c3c2C)cc1,-1.4% (active)
21,CCCOc1ccc(-c2c(C(=O)N/N=C/c3ccccc3OCC)nnn2-c2nonc2N)cc1,11.7% (inactive)
22,S=C(NCCc1ccccc1)NCCN1CCOCC1,11.5% (inactive)
23,Cc1ccc(-n2ncc3c2CCCC3NC(=O)c2csnn2)cc1C (centres undefined),-1.1% (active)
24,Cc1onc(-c2ccccc2)c1C(=O)NC(=S)Nc1sc2c(c1C#N)CCCC2,10.5% (inactive)
25,O=C(/C=C/Nc1ccc(F)c(F)c1)c1cccs1,-2.9% (active)

row,Structure (SMILES),activity change vs negative control
1,CCOc1ccc(C(=O)N/N=C/c2cc([N+](=O)[O-])cs2)cc1,5.6% (inactive)
2,Cc1cc(N2C(=O)C(O)=C(C(=O)c3cccs3)C2c2ccccc2)no1 (centres undefined),-1.4% (active)
3,O=C(O)Cn1cc(CN2CCOCC2)c2ccccc21,2.7% (inactive)
4,CC1CC(C)CN(CCCNC(=O)Cc2c(C(=O)O)[nH]c3ccccc23)C1 (centres undefined),-0.3% (active)
5,C/C(=N\Nc1nc(C)c(C)s1)c1ccc([N+](=O)[O-])cc1,31.5% (inactive)
6,O=C(NC(=S)N1CCN(c2ccc(C(F)(F)F)cc2[N+](=O)[O-])CC1)c1cccs1,30.1% (inactive)
7,CCC1CCCCN1C(=S)NC(=O)c1cccc([N+](=O)[O-])c1 (centres undefined),55.4% (inactive)
8,CCOc1ccc(-n2cnc3sc(C)c(C)c3c2=O)cc1,3% (inactive)
9,CN(C(=S)NC(=O)c1ccccc1)C1CCCCC1,29.8% (inactive)
10,CCC1(C)Cc2c(sc3nc(SC)[nH]c(=S)c23)CO1 (centres undefined),131% (inactive)
11,COc1ccc(OCC(=O)NNC(=O)C(=O)Nc2ccc(C)cc2)cc1,7.7% (inactive)
12,O=C(NC(=S)Nc1ccccc1)c1ccc(Br)o1,34.7% (inactive)
13,Cc1ccc(NC(=O)C(=O)NNC(=O)c2cccs2)cc1,83.8% (inactive)
14,COc1ccc(S(=O)(=O)Nc2cccc(-n3cnnn3)c2)cc1,11.8% (inactive)
15,Cc1ccc2cc(CCNC(=O)C(=O)c3c(C)[nH]c4ccccc34)c(=O)[nH]c2c1,0.8% (inactive)
16,CC(NC(=S)NC1CCCCC1)c1ccccc1 (centres undefined),29.9% (inactive)
17,O=c1[nH]c(C(Cl)(Cl)Cl)nc2ccc3ccccc3c12,37% (inactive)
18,NC(=O)CSc1nc2ccccc2c(=O)n1CCc1ccccc1,7.8% (inactive)
19,C=CCSC1=C(C#N)C(c2ccccc2)CC(=O)N1 (centres undefined),-8.8% (active)
20,O=C(CCN1C(=O)/C(=C/c2cccs2)SC1=S)Nc1cccc(C(=O)O)c1,5.2% (inactive)
21,c1ccc2c(c1)c1ccccc1n1c(-c3ccc4c(c3)OCO4)nnc21,11.9% (inactive)
22,CC(NC(=O)c1ccc(Br)cc1)c1ccc2c(c1)CCCC2 (centres undefined),62.8% (inactive)
23,COc1cccc(C(=O)NNC(=O)C(=O)Nc2cccc3ccccc23)c1,91% (inactive)
24,O=C(NC(=S)Nc1ccccc1N1CCCC1)c1cccs1,14.1% (inactive)
